High-throughput results as filed in PubChem.
VACV Venus inh: inhibitors of vaccinia virus (Venus reporter) | Vaccinia virus Venus reporter expression, fluorescence | Potency, µM (top dose mostly 36.5 µM), usual class: inhibitors | 330,000 tested, 0.46% active; calls by dose curve; tested in A549 cells; also: nearly all actives have a fitted effect of over 30% in size
Vaccinia mCherry: vaccinia inhibition (mCherry reporter). Vaccinia virus mCherry reporter infection, fluorescence. Potency, µM (titrated, usually from 36.5 µM), most hits filed as inhibitors. 310,000 tested, 0.63% active. AID 720579; calls by dose curve; tested in A549 cells; also: nearly all actives have a fitted effect of over 35% in size
Lassa entry inh: blocks Lassa virus binding to or entry into cells; Lassa virus pseudotype entry inhibition, cell reporter; Potency, µM (series often up to 37.9 µM), usual class: inhibitors; 300,000 tested, 1.2% active; AID 540256; calls by dose curve; tested in HEK293 cells; also: nearly all actives have a fitted effect of over 50% in size
HCMV inh: blocks human cytomegalovirus replication; 410,000 tested, 4.5% active; activity change, negative = inhibition, % at 57.5 µM; HFF cells, HCMV-luciferase reporter, 72 h; active compounds read low; in the data active = activity change below about -60%; inconclusive = no clear call, values can overlap the other calls; inactive = above about -39%
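Steps: HFFs plated, 16 h 37C; compounds added; HCMV-luciferase added to MOI 1 PFU/cell; 72 h 37C; OneGlo reagent, 5 min room temperature; luminescence read, normalized to controls.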
MARV entry inh: Marburg virus entry inhibition; Marburg virus pseudotyped entry inhibition, cell reporter; Potency, µM (titrated, usually from 37.8 µM), actives largely listed as inhibitors; 300,000 tested, 1.8% active; calls by dose curve; tested in HEK293 cells
HCV inhibitor: inhibitors of hepatitis C virus infection. Huh7.5.1 HCVcc-Cre infection, luciferase reporter, 44 h. Potency, µM (doses to about 41.8 µM), actives largely listed as inhibitors. 340,000 tested, 3.4% active
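Compounds are dispensed onto cells plated 4 h earlier at 1,000 per well, with HCVcc-Cre virus (about 0.5 moi) added next. Following 44 h of culture, luminescent signal is measured for 15 sec after 15 min with substrate at room temperature.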
HCV inh confirm: HCV inhibition, cherry-pick confirmation. shares compounds with HCV inhibitor. HCVcc-Cre infectious virus cell assay, luciferase, inhibition. Potency, µM (top dose mostly 41.8 µM), actives largely listed as inhibitors. 640 tested, 78% active; also: nearly all actives have a fitted effect of over 80% in size
HCV cytotox: counter-screen for HCV inhibitors: host cell cytotoxicity | shares compounds with HCV inhibitor | HCV host cell line cytotoxicity counterscreen | Potency, µM (series often up to 41.8 µM), actives largely listed as inhibitors | 640 tested, 22% active;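 also: 44 h compound exposure; nearly all actives have a fitted effect of over 55% in size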
Numbers stand for hits; – = inactive; ? = inconclusive; · = not tested or not shown; [ ] = dose if it differs, or a comment. A selection: hits, their analogues and other compounds. The true share with any hit is near 7.8%. Unless noted, calls follow the shape of the dose curve; as a rule, active = well fitted curve in the direction sought with a large enough effect; inconclusive = small, poorly fitted or top-dose-only effect, or another doubt; inactive = no such curve, though single readings can be large; an effect the other way counts as inactive or inconclusive.

SMILES | VACV Venus inh | Vaccinia mCherry | Lassa entry inh | HCMV inh | MARV entry inh | HCV inhibitor | HCV inh confirm | HCV cytotox
COc1ccc([C@H]2C[C@H](n3cc(-c4ccc(F)cc4)nn3)[C@@H](O)CN2Cc2cccs2)cc1 | – | – | · | – | ? | · | · | ·
Cc1ccc(Cc2nc3ccccc3nc2SCC(=O)N2CCN(c3ccccc3F)CC2)cc1 | – | – | – | ? | · | · | · | ·
CN(C)NC1=CC(=[N+]2CCCC2)CC(C)(C)C1 | – | – | – | – | – | – | · | ·
O=C(NCC1CCCO1)c1cc2c([nH]c3ccccc32)c(-c2cccc(Br)c2)n1 (stereo not given) | ? | ? | · | -72 | · | 2µM | 14µM | –
Cc1ccccc1NS(=O)(=O)c1ccc2[nH]cc(C(=O)NCCc3ccccc3)c(=O)c2c1 | – | – | ? | – | · | · | · | ·
COCC1OC(OC(C)C(O)c2cnc3nc(N)[nH]c(=O)c3n2)C(O)C(OC)C1O (stereo not given) | · | · | · | – | · | · | · | ·
COC(=O)C[C@]1(C(=O)OC)CN(C#N)N(c2ccc(Cl)cc2)C12c1ccccc1-c1ccccc12 | ? | 11µM | 3.2µM | -102 | ? | 5.6µM | 3.1µM | 7.9µM
CCCCCNC(=O)c1cn(CC)c2cc(N3CCN(C)CC3)c(F)cc2c1=O | ? | ? | – | – | ? | ? | 14µM | –
O=C(NCc1nc2ccccc2n1Cc1ccccc1Cl)c1ccccc1 | –[7.34 µM] | –[7.34 µM] | – | – | ? | · | · | ·
COc1ccc(OC)c(-c2cc(C(=O)NCc3ccco3)no2)c1 | – | – | – | – | – | ? | 28µM | –
CCCCC(=O)Nc1ccccc1C(=O)N1CCOCC1 | · | · | – | – | – | – | · | ·
CCOC(=O)C1=C(C)N=c2s/c(=C/c3ccco3)c(=O)n2C1c1cccc(OC)c1 (stereo not given) | – | · | ? | · | ? | ? | ? | –
CCOc1cc(-c2noc(-c3ccncc3)n2)cc(Br)c1OC | · | · | – | – | – | ? | ? | –
CCc1ccc(/C=C2/SC(=S)N(CCCC(=O)Nc3ccccc3C(=O)O)C2=O)cc1 | – | – | – | – | – | – | · | ·
COc1cccc(-c2cc(C(=O)NCc3ccco3)no2)c1 | · | · | ? | – | – | – | · | ·
CC(=O)Nc1ccc(NC2=C(Cl)C(=O)c3ccccc3C2=O)cc1 | ? | ? | ? | -101 | ? | 3.2µM | 25µM | 22µM
NC(=S)NN=C1c2ccccc2-c2cc(Br)ccc21 | ? | ? | – | – | ? | ? | 6.3µM | –
CNc1nc(N2CCc3ccccc32)ncc1F | – | – | ? | – | – | 3.2µM | 20µM | ?
COc1ccccc1NS(=O)(=O)c1cc(NC(=O)/C=C/c2cccs2)ccc1N1CCOCC1 | – | – | – | – | ? | ? | 20µM | –
COc1cc2[nH]c(=O)n(CCC(=O)N3CCc4ccccc4C3)c(=O)c2cc1OC | – | – | – | – | – | – | · | ·
CCOc1ccc2c(C)nc(NC3=NC(C)(C)C=C(C)N3)nc2c1 | ? | – | – | – | ? | 5µM | 7µM | ?
CCCn1c(=NC(=O)c2ccco2)c(C(=O)OCC)cc2c(=O)n3ccccc3nc21 | – | – | – | – | – | ? | ? | –
COC(=O)N[C@@H](c1ccco1)C(C(C)=O)C(=O)OC (stereo not given in full) | · | · | ? | · | – | · | · | ·
Cc1cc(S(=O)(=O)Nc2ccc3ccccc3c2)c(C)s1 | · | · | – | ? | ? | ? | 22µM | ?
CNC(=O)NC(=O)C(C)OC(=O)c1c2c(nc3ccccc13)/C(=C/c1cccs1)CC2 (stereo not given) | – | – | ? | – | ? | 2.8µM | 1.8µM | 18µM
SMILES | VACV Venus inh | Vaccinia mCherry | Lassa entry inh | HCMV inh | MARV entry inh | HCV inhibitor | HCV inh confirm | HCV cytotox
CO[C@H]1[C@H](NC(=O)c2ccco2)c2ccccc2C12CCN(Cc1ccc3cccc(F)c3n1)CC2 | – | – | · | · | · | · | · | ·
COc1ccc(-c2ccc3c(c2)N(C(C)C)C(=O)COC3)cc1 | · | · | · | – | · | · | · | ·
Cn1c(SCc2ccc(F)cc2Cl)nc2ccccc2c1=O | – | – | ? | ? | ? | ? | 6.3µM | 14µM
CCCC(=Nc1ccccc1OC)C1=C(O)CC(c2ccccc2)CC1=O (stereo not given) | – | – | – | – | ? | – | · | ·
Cc1cc(C)cc(NC(=O)c2nnn(Cc3cc(C)ccc3C)c2N)c1 | – | – | · | · | · | ? | 11µM | –
COc1ccc(C2(Nc3cccc(C(=O)O)c3C)C(=O)c3ccccc3C2=O)cc1 | – | – | ? | – | · | · | · | ·
COCCCn1c(SCc2ccccc2)nc2cc(OC)c(OC)cc2c1=N | · | · | ? | – | – | ? | 14µM | –
CCOC(=O)C1CCN(C(c2cccc(F)c2)c2c(O)cc(C)n(CCOC)c2=O)CC1 (stereo not given) | – | – | – | – | · | · | · | ·
CCN1CCN(S(=O)(=O)c2cc(OCC(=O)NC3CCCCC3)c(C)cc2Cl)CC1 | · | · | – | -65 | ? | 7.1µM | 4µM | 7µM
COc1cc(NC(=O)c2ccccc2F)c(OC)cc1NC(=O)CN1CCOCC1 | – | – | – | – | – | ? | ? | –
Cc1c(NC(C)c2ccccc2O)c(=O)n(-c2ccccc2)n1C (stereo not given) | · | · | – | – | – | – | · | ·
CCCCn1c(SCn2nnc3ccccc3c2=O)nc2cc(S(N)(=O)=O)ccc21 | – | – | – | – | – | ? | 0.0011µM | –
CCOC(=O)c1cccc(NC(=O)c2ccc3nc(Cc4ccccc4)oc3c2)c1 | – | – | – | – | · | · | · | ·
O=[N+]([O-])c1nccn1CC(O)CCN1CCOCC1 (stereo not given) | · | · | · | – | · | · | · | ·
Cc1cc(OCc2cn(CC(=O)c3ccc(O)cc3)nn2)cc(C)c1C | · | · | – | · | · | · | · | ·
COc1cc(C(=O)Nc2cccc(NC(=O)c3cccs3)c2)cc(OC)c1OC | · | · | · | – | · | ? | 13µM | –
CCCCCNc1nc2sc3c(c2c(=O)n1-c1cccc(Cl)c1)CCN(C)C3 | – | – | – | ? | ? | 1µM | 2.2µM | –
Cc1oc2ncn(CC(C)C)c(=O)c2c1C(=O)NCCc1ccccc1 | – | – | – | – | · | · | · | ·
COc1cc(OC)cc(-c2c(-c3cccs3)c3cc(-c4ccc5[nH]ccc5c4)ccc3n2C)c1 | – | ? | · | – | · | 11µM | 14µM | –
Cc1ccccc1/C=N/NC(=O)c1sccc1C | – | – | – | – | – | – | · | ·
CC1CCCCN1c1nc(-c2ccc(C(C)(C)C)cc2)nc2ccccc12 (stereo not given) | – | – | ? | ? | · | · | · | ·
CCOC(=O)c1cccc(P(=O)(C(C)(C)C)C(C)(C)C)c1 | – | – | – | – | – | – | · | ·
Cc1cc(Cl)ccc1NC(=O)CN1C(=O)COc2ccc(S(=O)(=O)N3CCC(C)CC3)cc21 | – | – | – | – | · | · | · | ·
CCOP(=O)(OCC)c1c2c(cc3ccc(Cl)cc13)CCC2 | · | · | · | – | · | · | · | ·
